Here are results for 55 compounds from PubChem BioAssay AID1956 (SRMLSC, 2009).

SMILES strings stand for the structures. The whole screen tested about 220,000 compounds, of which about 10 (0.005%) were called active. No stated cut-off is given here; in the data, active means maximum fold increase above about 1.5; inconclusive means no clear call, values can overlap the other calls; inactive means below that; tested in PC3 cells. The list is a sample of the results.

The experiment in a line: compounds boosting herpes simplex virus growth – fold increase, host cell viability (AID 1956). Conditions: HSV replication augmentation in cells; fold increase: measured here: primary screen fold increase 10 uM, at 10 µM, stronger effect = higher value; maximum fold increase: at 0.098 µM, stronger effect = higher value; viability: measured here: host cell viability series, at 25 µM, stronger effect = lower value.
In the case of `COc1ccc(C#Cc2c(-c3ccc(OC)cc3)oc3ccc(-c4ccc5c(c4)OCO5)cc23)cc1`, the fold increase was found to be 0.99 and the compound was classed as inactive.
As to `Cc1nc(-c2ccccc2)sc1C1(C)CC(c2cccnc2)=NO1` (stereo not given), the fold increase came out at 0.85 and the compound was called inactive.
Consider `COC(=O)c1sccc1NN1C(=O)c2ccccc2C1=O`, for which the fold increase was found to be 1.18 and the compound was called inactive.
In the same order, the values of `COCCN1C2=C(COC(C)(C)C2)C(=S)NC1c1ccccc1` (stereo not given) are 0.95 and “inactive”.
For the compound `O=C1N[C@@H](Cc2ccccc2)C(=O)N2[C@@H]3N(S(=O)(=O)c4ccc(F)cc4)c4ccccc4[C@]3(Br)C[C@@H]12`, the fold increase is 0.86 and the compound was called inactive.
The corresponding values for `CCOC(=O)C[C@H]1c2ccc(C(F)(F)F)cc2S(=O)(=O)N1c1ccccc1` are 0.88 and “inactive”.
For the compound `Cc1ccc(S(=O)(=O)N(C)C)cc1NC(=O)c1n[nH]c(=O)c2ccccc12`, the fold increase was 0.73 and the result was inactive.
On to `O=C(NCc1ccccc1)c1ccc(S(=O)(=O)Nc2cccc(C(F)(F)F)c2)cc1`, for which the fold increase turned out to be 0.83 and the call was inactive.
With `O=C1CC(Cc2ccc(Cl)cc2)C(=O)N1c1cc(Cl)ccn1` (stereo not given), the fold increase turned out to be 1.23 and the outcome was inactive.
As to `O=C(O)C(F)(F)C(NCc1ccccc1)c1ccccc1` (stereo not given), the fold increase turned out to be 0.84 and the result was inactive.
Turning to `CCN(CC)CCNCC(=O)Nc1ccc(Oc2ccccc2)cc1`, the fold increase was determined as 0.94 and the compound was classed as inactive.
On to `NS(=O)(=O)c1ccc(NC2=CC(c3ccc(F)cc3)N(c3ccc(S(N)(=O)=O)cc3)C2=O)cc1` (stereo not given), for which the fold increase turned out to be 1.05 and the outcome was inactive.
In the same order, the values of `CC(C)(C)c1ccc(/C=C2\Oc3c(ccc(O)c3CN3CCN(CCO)CC3)C2=O)cc1` are 1.25 and “inactive”.
As to `COc1ccc(CNC(=O)C2CC(c3ccc(C(F)(F)F)cc3)=NO2)cc1` (stereo not given), the fold increase is 0.93 and the outcome was inactive.
On to `CCN(CC)c1ccc(NC(=O)C2CCC(CNc3c(N4CCCC4)c(=O)c3=O)CC2)c(C)c1` (stereo not given), for which the fold increase turned out to be 1 and the compound was classed as inactive.
Consider `COc1ccc(CCN2C(=O)N(c3ccc(OC)cc3)C(=O)C2CC(=O)Nc2ccc(OC)cc2)cc1` (stereo not given), for which the fold increase came to 0.88 and the call was inactive.
For `COC(=O)c1ccc(C(NC(=O)OCc2ccccc2)/C(F)=C/[C@@H](C)C(=O)O)cc1` (stereo not given in full), the fold increase is 0.86 and the result was inactive.
The corresponding values for `COC(=O)c1c(C)cc(O)c(C)c1O` are 0.79 and “inactive”.
The corresponding values for `O=C1CC2(CCCC2)Oc2ccc(Cl)cc21` are 0.69 and “inactive”.
In the case of `CC(C)Oc1ccc(CCC(=O)NNC(=S)NCc2ccccc2)cc1`, the fold increase was found to be 1.13 and the outcome was inactive.
The corresponding values for `CC(=O)N[C@H]1[C@H]([C@H](O)[C@H](O)CO)OC(C(=O)O)=C[C@@H]1O` are 0.87 and “inactive”.
For `CC(CO)(CO)NC(=O)c1ccc(=O)[nH]n1`, the fold increase stood at 0.94 and the call was inactive.
The corresponding values for `COC(C[C@@H](O)C[C@H](O)[C@H](C)OCc1ccccc1)OC` are 0.91 and “inactive”.
For `COC(C[C@@H]1O[C@@H]1C(=O)[C@@H](C)OCc1ccccc1)OC`, the fold increase was determined as 0.81 and the outcome was inactive.
With `COc1ccc(NC(=O)CSc2ncnc3[nH]ncc23)cc1`, the fold increase came out at 1.02 and the compound was called inactive.
The corresponding values for `CCOC(=O)c1ccc(NC(=O)c2c(NCc3ccccc3)[nH]c(=O)[nH]c2=O)cc1` are 0.87 and “inactive”.
With `O=C(NC(=O)N1CCSCC1)c1c(Cl)cccc1Cl`, the fold increase came to 1 and the compound was called inactive.
Consider `CNC(C)C#Cc1ccc2sc3cc(OC)c(OC)cc3c(=O)c2c1` (stereo not given), for which the fold increase is 0.67 and the call was inactive.
Take `O=C(O)/C=C/c1ccc2c(c1)OCCO2`: the fold increase amounted to 0.95 and the compound was called inactive.
On to `C[C@H](NC(=O)c1nc[nH]c1C(=O)N[C@@H](C)C(=O)OC(C)(C)C)C(=O)OC(C)(C)C`, for which the fold increase came to 0.88 and the compound was classed as inactive.
For `CNC(=S)NNC(=O)c1ccc(N(C)C)cc1`, the fold increase is 1.02 and the result was inactive.
For `COc1ccc(CNC(=O)[C@@H]2CC=C[C@@H]3CCN(C4CC4)C(=O)[C@@H]32)cc1`, the fold increase amounted to 0.88 and the compound was called inactive.
As for `CN=C1C=C/C(=N/N=c2\ccn(O)cc2C)C=C1C`, the fold increase is 1.05 and the compound was classed as inactive.
As to `Cc1ccccc1Nc1c(-c2ccccc2)nc2ncccn12`, the fold increase was found to be 1.06 and the call was inactive.
For the compound `O=C1CCCC(O)=C1N=Nc1ccc(S(=O)(=O)N2CCOCC2)cc1`, the fold increase was 0.97 and the outcome was inactive.
Turning to `COC(C[C@@H]1O[C@@H]1C(=O)[C@H](C)OCc1ccccc1)OC`, the fold increase was found to be 0.81 and the compound was classed as inactive.
With `O=c1[nH]c(CSc2ccccc2)nc2c1oc1ccccc12`, the fold increase was determined as 1.16 and the compound was classed as inactive.
With `CCOC(=O)C1=NN(c2ccc(Cl)cc2)/C(=C/C2=NCCc3cc(OC)c(OC)cc32)S1`, the fold increase is 1.18 and the compound was classed as inactive.
Turning to `CCn1c2ccccc2c2cc(NC(=O)Nc3ccc([N+](=O)[O-])cc3C)ccc21`, the fold increase was determined as 0.73 and the outcome was inactive.
As to `Cc1ccc(NC(=O)c2nc[nH]c2C(=O)N[C@@H](CCCCNC(=O)OC(C)(C)C)C(=O)OC(C)(C)C)cc1`, the fold increase is 0.74 and the compound was classed as inactive.
Take `C/C=C/C(=O)Nc1ccc(N2CCN(c3ccc(C(F)(F)F)cn3)CC2)nc1`: the fold increase stood at 0.88 and the outcome was inactive.
Consider `CCC(=O)Nc1cccc(C2=NOC3(C2)C[C@@H](C(N)=O)N(C(=O)c2cc([N+](=O)[O-])cc([N+](=O)[O-])c2C)C3)c1` (stereo not given in full), for which the fold increase amounted to 1.3 and the compound was called inactive.
For `CCCC[C@@H]1CN=C(N)N1CCCC`, the fold increase was determined as 1.05 and the result was inactive.
Turning to `COC(C/C=C/C(=O)[C@@H](C)OCc1ccccc1)OC`, the fold increase is 0.77 and the outcome was inactive.
The corresponding values for `Cn1ccnc1-c1nnn(-c2ccc(F)cc2)n1` are 1.06 and “inactive”.
In the same order, the values of `CCOC(=O)c1cccc(NC(=O)c2ccc(F)cc2F)c1` are 0.77 and “inactive”.
`O=C(N/N=C/c1ccccn1)c1cccnc1`: the fold increase worked out at 1.05 and the result was inactive.
For `COC(=O)C1=C[C@@H](C(=O)OC)[C@@H]2C3=C(C(=O)[C@]2(C)NC(=O)c2ccccc2)[C@H](C)n2c(=O)n(C)c(=O)n2[C@@H]3C1`, the fold increase amounted to 0.77 and the result was inactive.
On to `C#CCOCCOCCOCCNc1nc(N2CCN(C(=O)C([C@@H](C)CC)n3cc(C(N)COC(=O)C(F)(F)F)nn3)CC2)nc(N2CCN(C(=O)[C@H](CCCCN)n3cc(C(N)CC(C)C)nn3)CC2)n1` (stereo not given in full), for which the fold increase stood at 0.79 and the call was inactive.
As for `C=C(C)COc1ccc(-c2nc(N)ncc2-c2ccccc2OC)c(O)c1`, the fold increase was determined as 0.94 and the compound was classed as inactive.
For the compound `COCCN(C(=S)Nc1cccc(Cl)c1C)C(C)c1ccco1` (stereo not given), the fold increase worked out at 1.01 and the compound was called inactive.
As for `Cc1cccc(Nc2nc(NCCO)nc(N3CCCC3)n2)c1`, the fold increase turned out to be 0.73 and the call was inactive.
Consider `Cc1nnc(Nc2ccccc2F)s1`, for which the fold increase was 0.86 and the compound was classed as inactive.
For `CC1(C)C2CC[C@]3(C)C(CC=C4[C@@H]5C[C@@](C)(CO)CC[C@]5(C(=O)O)CC[C@]43C)[C@@]2(C)CC[C@@H]1O` (stereo not given in full), the fold increase came to 1.01 and the compound was classed as inactive.
The corresponding values for `C=C(C)CNC(=S)Nc1ccc(S(=O)(=O)Nc2cnc3ccccc3n2)cc1` are 0.94 and “inactive”.
